# Measured values: article PMC7862700, “An all-to-all approach to the identification of sequence-specific readers for epigenetic DNA modifications on cytosine”
# Tests used:
# Test in all cases: DAPPL (digital affinity profiling via proximity ligation, sequencing); 10 mM Tris-HCl pH 7.5, 50 mM NaCl, 1 mM DTT, 4% glycerol, room temperature, 30 min; GST-TFs on glutathione beads, 16-mer random dsDNA library, 0.1% formaldehyde crosslink after washing; high values mean tight binding
# FLI1 = molecular target: T1, FLI1 (Homo sapiens, UniProt Q01543 1-452); conditions: protein: recombinant; tags: N-terminal GST; dsDNA, one strand shown
# T1 sequence: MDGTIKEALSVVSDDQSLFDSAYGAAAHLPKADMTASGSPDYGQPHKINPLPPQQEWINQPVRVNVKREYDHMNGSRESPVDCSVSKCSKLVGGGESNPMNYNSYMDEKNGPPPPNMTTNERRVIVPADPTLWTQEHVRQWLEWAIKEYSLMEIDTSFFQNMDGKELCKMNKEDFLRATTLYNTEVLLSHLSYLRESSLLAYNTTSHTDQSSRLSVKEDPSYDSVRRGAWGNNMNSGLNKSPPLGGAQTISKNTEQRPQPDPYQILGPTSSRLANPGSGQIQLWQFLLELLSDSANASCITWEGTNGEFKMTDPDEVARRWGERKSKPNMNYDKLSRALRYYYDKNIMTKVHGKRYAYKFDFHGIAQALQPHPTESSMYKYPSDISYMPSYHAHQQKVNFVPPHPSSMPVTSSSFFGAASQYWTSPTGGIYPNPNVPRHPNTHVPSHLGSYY
# Summary of the method: (§1)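 Human transcription factors fused to GST were expressed in yeast, captured on glutathione beads, given DNA barcodes and pooled with a GST-only negative control. Pools were incubated with 200 nmole of a 16-mer random double-stranded DNA library in Tris/NaCl/DTT/glycerol buffer at room temperature for 30 min. They were then washed, crosslinked with 0.1% formaldehyde, proximity-ligated (BsaI/T4 ligase, 1 h, 37 °C), PCR-amplified and sequenced on an Illumina NextSeq500. Binding signal is each 6-mer's read frequency for a factor divided by its frequency for the GST control.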
# ELK1 = molecular target: T2, ELK1 (Homo sapiens, UniProt P19419 1-428); conditions: protein: recombinant; tags: N-terminal GST; dsDNA, one strand shown
# T2 sequence: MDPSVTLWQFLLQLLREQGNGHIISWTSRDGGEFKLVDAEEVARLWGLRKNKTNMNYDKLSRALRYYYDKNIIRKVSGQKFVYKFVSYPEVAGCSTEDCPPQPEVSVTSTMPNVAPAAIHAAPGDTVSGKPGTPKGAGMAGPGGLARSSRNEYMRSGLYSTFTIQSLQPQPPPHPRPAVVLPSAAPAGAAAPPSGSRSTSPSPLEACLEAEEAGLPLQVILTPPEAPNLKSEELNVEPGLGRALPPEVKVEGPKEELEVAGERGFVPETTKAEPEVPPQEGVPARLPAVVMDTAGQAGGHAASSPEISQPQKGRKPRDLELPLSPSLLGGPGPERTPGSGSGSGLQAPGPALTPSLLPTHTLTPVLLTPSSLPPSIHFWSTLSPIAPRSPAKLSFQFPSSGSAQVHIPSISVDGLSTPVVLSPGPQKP
# Summary of the method: as §1
# GABPA = molecular target: T3, GABPA (Homo sapiens, UniProt Q06546 1-454); conditions: protein: recombinant; tags: N-terminal GST; dsDNA, one strand shown
# T3 sequence: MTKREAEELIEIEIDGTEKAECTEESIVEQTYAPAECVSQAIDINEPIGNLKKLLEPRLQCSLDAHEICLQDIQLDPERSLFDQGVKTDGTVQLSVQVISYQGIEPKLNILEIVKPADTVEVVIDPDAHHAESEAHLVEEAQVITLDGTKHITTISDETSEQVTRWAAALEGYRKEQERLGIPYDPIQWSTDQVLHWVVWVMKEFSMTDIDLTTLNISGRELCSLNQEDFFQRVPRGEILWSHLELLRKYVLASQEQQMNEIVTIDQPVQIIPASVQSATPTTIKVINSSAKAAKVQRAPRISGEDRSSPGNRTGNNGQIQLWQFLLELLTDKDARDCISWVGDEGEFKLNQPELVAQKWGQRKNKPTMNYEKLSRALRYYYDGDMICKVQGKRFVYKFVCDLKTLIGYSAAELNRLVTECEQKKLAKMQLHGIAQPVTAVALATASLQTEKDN
# Summary of the method: as §1
# ERG = molecular target: T4, ERG (Homo sapiens, UniProt P11308 1-479); conditions: protein: recombinant; tags: N-terminal GST; dsDNA, one strand shown
# T4 sequence: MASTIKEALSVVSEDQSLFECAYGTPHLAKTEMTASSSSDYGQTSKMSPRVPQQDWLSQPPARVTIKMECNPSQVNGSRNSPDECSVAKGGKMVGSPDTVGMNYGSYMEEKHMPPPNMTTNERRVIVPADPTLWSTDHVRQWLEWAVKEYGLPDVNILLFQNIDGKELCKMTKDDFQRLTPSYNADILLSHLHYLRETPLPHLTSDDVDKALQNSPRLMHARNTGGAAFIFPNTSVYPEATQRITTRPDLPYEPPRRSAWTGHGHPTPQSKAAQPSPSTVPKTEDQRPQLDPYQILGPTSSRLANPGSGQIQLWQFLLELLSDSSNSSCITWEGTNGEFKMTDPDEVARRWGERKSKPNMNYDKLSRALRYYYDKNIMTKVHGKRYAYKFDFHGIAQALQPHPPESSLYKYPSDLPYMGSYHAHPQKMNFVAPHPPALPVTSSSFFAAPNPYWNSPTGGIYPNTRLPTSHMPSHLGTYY
# Summary of the method: as §1
# ELF1 = ELF1 (Homo sapiens, UniProt P32519 1-619); conditions: protein: recombinant; tags: N-terminal GST; dsDNA, one strand shown
# Summary of the method: as §1
# EHF = molecular target: T5, EHF (Homo sapiens, UniProt Q9NZC4 1-300); conditions: protein: recombinant; tags: N-terminal GST; dsDNA, one strand shown
# T5 sequence: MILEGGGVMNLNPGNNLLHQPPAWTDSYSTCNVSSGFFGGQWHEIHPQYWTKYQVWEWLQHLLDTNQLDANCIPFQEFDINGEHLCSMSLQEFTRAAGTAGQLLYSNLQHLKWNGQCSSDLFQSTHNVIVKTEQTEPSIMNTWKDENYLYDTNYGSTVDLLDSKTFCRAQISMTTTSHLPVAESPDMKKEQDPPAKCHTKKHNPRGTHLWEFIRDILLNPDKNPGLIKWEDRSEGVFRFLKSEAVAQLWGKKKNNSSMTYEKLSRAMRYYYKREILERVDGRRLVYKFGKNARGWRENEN
# Summary of the method: as §1
# SPI1 = SPI1 (Homo sapiens, UniProt P17947 1-270); conditions: protein: recombinant; tags: N-terminal GST; dsDNA, one strand shown
# Summary of the method: as §1
# SPIB = SPIB (Homo sapiens, UniProt Q01892 1-262); conditions: protein: recombinant; tags: N-terminal GST; dsDNA, one strand shown
# Summary of the method: as §1
# ELK3 = molecular target: T6, ELK3 (Homo sapiens, UniProt P41970 1-407); conditions: protein: recombinant; tags: N-terminal GST; dsDNA, one strand shown
# T6 sequence: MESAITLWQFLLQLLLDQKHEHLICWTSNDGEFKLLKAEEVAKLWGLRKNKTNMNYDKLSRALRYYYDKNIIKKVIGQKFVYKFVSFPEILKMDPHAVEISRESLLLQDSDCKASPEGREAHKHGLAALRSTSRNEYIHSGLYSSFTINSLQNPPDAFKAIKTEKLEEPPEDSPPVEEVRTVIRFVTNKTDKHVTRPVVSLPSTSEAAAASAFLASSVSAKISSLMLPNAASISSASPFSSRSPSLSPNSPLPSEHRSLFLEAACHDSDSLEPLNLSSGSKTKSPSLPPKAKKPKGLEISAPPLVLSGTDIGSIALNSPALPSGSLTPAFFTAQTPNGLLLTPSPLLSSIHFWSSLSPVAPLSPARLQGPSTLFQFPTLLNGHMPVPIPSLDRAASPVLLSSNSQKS
# Summary of the method: as §1
# FEV = molecular target: T7, FEV (Homo sapiens, UniProt Q99581 1-238); conditions: protein: recombinant; tags: N-terminal GST; dsDNA, one strand shown
# T7 sequence: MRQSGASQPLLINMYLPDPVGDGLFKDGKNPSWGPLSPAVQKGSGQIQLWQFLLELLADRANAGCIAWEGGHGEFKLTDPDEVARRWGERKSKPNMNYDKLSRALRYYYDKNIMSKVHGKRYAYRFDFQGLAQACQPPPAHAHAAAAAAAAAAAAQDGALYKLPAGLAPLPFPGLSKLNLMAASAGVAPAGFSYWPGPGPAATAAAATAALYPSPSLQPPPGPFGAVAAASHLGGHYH
# Summary of the method: as §1
# ETV5 = ETV5 (Homo sapiens, UniProt P41161 1-510); conditions: protein: recombinant; tags: N-terminal GST; dsDNA, one strand shown
# Summary of the method: as §1
# HSF1 = HSF1 (Homo sapiens, UniProt Q00613 1-529); conditions: protein: recombinant; tags: N-terminal GST; chain copies: 3; dsDNA, one strand shown
# Summary of the method: as §1
# SPIC = molecular target: T8, SPIC (Homo sapiens, UniProt Q8N5J4 1-248); conditions: protein: recombinant; tags: N-terminal GST; dsDNA, one strand shown
# T8 sequence: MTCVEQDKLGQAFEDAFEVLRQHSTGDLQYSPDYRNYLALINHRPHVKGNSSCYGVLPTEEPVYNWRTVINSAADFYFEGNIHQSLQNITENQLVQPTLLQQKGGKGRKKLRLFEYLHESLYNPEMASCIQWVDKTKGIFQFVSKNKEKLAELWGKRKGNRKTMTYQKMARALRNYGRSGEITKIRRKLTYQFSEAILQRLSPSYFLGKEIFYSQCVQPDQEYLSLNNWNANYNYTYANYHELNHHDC
# Summary of the method: as §1
# ELF4 = ELF4 (Homo sapiens, UniProt Q99607 1-663); conditions: protein: recombinant; tags: N-terminal GST; dsDNA, one strand shown
# Summary of the method: as §1
# ELK4 = molecular target: T9, ELK4 (Homo sapiens, UniProt P28324-2 1-405); conditions: protein: recombinant; tags: N-terminal GST; dsDNA, one strand shown
# T9 sequence: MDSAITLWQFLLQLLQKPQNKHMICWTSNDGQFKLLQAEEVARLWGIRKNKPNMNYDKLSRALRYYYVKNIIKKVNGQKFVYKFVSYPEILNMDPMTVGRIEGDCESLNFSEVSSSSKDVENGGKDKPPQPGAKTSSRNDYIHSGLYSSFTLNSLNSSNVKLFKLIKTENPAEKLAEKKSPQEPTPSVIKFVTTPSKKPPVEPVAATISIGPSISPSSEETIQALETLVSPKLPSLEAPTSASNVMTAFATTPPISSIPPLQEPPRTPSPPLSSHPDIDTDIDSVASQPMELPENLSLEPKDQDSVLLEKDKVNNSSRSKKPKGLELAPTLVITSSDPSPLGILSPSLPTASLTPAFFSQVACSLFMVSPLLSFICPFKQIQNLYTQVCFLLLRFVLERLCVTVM
# Summary of the method: as §1
# ETV2 = molecular target: T10, ETV2 (Homo sapiens, UniProt O00321 1-342); conditions: protein: recombinant; tags: N-terminal GST; dsDNA, one strand shown
# T10 sequence: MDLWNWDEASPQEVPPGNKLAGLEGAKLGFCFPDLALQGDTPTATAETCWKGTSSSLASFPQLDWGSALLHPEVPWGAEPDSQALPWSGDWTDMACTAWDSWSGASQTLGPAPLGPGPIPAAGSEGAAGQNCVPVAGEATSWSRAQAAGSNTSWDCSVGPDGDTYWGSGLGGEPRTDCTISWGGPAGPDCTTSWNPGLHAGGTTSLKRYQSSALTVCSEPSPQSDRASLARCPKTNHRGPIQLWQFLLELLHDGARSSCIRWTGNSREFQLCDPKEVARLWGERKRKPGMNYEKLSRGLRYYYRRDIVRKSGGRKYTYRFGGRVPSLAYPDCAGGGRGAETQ
# Summary of the method: as §1
# ELF3 = molecular target: T11, ELF3 (Homo sapiens, UniProt P78545 1-371); conditions: protein: recombinant; tags: N-terminal GST; dsDNA, one strand shown
# T11 sequence: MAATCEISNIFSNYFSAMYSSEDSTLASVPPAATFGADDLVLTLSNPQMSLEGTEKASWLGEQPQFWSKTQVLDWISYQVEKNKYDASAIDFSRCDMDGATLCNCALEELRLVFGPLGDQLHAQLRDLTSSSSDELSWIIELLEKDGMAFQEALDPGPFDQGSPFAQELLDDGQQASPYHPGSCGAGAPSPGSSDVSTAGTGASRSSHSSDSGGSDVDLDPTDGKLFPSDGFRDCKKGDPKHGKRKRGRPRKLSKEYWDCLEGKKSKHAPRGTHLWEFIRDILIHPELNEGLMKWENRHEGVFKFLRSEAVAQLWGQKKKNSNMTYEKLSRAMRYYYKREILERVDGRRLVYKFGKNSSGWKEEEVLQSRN
# Summary of the method: as §1
# CRX = CRX (Homo sapiens, UniProt O43186 1-299); conditions: protein: recombinant; tags: N-terminal GST; dsDNA, one strand shown
# Summary of the method: as §1
# ETV1 = ETV1 (Homo sapiens, UniProt P50549 1-477); conditions: protein: recombinant; tags: N-terminal GST; dsDNA, one strand shown
# Summary of the method: as §1
# Sequence of ETV5 (P41161 whole entry): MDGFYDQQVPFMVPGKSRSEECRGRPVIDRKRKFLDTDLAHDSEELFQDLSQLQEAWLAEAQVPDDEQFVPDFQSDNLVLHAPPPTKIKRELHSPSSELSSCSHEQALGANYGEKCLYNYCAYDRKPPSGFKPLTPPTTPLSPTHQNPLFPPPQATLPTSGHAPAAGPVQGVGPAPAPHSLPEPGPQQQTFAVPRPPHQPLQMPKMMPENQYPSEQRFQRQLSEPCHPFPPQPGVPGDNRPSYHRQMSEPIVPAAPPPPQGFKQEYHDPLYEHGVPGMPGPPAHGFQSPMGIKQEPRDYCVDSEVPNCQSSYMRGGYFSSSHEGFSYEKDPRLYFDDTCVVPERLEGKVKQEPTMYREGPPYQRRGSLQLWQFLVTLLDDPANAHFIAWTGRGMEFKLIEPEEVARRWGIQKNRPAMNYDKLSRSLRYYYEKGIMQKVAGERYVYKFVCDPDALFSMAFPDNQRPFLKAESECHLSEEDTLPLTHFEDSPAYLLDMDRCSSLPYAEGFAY
# Sequence of HSF1 (Q00613 whole entry): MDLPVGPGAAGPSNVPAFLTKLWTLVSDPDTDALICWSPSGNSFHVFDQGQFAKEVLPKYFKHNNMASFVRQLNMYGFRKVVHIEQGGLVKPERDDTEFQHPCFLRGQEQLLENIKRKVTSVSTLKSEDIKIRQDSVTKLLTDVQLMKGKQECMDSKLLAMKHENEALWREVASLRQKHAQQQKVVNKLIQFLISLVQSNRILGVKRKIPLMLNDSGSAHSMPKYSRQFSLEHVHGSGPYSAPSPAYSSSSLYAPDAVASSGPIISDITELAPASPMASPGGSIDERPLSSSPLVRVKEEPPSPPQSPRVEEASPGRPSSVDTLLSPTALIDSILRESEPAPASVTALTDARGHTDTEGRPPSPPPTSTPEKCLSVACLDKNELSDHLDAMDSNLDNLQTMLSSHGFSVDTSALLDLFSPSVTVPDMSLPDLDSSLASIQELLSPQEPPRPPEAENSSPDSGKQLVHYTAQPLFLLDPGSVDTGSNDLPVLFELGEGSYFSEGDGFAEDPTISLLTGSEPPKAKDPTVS
# Sequence of ELF1 (P32519 whole entry): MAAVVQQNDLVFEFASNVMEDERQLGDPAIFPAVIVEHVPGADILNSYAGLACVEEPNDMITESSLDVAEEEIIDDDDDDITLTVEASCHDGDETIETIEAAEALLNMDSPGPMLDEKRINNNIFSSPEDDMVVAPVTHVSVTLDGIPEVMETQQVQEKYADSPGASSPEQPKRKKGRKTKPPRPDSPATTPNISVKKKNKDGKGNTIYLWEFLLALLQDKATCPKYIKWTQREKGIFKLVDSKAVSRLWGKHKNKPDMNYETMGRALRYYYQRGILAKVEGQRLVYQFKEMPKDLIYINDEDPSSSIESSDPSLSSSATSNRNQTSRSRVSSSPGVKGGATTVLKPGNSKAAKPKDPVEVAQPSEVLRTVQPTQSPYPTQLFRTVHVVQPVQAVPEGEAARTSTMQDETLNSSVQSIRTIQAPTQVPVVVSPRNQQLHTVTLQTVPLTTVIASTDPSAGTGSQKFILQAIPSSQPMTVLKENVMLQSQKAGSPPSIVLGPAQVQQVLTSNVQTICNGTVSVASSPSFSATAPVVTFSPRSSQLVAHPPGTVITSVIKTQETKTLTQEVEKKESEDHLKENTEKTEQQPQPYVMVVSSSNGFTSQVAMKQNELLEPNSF
# Sequence of SPIB (Q01892 whole entry): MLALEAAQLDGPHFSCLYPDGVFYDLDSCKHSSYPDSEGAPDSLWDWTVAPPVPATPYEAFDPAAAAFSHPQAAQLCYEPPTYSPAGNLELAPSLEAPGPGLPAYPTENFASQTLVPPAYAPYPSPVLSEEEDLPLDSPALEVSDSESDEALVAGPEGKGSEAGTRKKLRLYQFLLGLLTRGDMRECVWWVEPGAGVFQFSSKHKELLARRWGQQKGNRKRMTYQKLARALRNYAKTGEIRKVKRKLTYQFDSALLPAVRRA
# Sequence of CRX (O43186 whole entry): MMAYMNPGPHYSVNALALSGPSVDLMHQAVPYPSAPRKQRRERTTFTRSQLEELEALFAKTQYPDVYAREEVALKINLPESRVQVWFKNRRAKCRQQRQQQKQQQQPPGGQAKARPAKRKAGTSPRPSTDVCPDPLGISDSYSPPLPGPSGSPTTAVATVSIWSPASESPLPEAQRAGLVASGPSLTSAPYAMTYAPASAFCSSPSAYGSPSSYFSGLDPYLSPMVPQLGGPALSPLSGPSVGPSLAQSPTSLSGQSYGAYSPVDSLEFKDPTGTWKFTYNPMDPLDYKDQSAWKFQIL
# Sequence of ETV1 (P50549 whole entry): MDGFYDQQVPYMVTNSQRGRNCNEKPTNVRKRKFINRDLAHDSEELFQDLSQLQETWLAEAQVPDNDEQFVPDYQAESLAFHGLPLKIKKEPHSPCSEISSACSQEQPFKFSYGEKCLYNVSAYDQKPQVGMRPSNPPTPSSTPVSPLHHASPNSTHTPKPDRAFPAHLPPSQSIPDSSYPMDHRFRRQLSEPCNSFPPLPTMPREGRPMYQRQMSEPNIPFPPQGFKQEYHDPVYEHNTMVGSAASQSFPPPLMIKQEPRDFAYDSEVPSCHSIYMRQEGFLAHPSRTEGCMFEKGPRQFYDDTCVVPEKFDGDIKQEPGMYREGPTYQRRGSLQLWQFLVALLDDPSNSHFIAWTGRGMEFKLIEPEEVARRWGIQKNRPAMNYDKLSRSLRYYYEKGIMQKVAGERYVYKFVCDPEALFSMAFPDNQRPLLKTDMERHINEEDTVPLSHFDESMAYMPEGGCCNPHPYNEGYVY
# Sequence of ELF4 (Q99607 whole entry): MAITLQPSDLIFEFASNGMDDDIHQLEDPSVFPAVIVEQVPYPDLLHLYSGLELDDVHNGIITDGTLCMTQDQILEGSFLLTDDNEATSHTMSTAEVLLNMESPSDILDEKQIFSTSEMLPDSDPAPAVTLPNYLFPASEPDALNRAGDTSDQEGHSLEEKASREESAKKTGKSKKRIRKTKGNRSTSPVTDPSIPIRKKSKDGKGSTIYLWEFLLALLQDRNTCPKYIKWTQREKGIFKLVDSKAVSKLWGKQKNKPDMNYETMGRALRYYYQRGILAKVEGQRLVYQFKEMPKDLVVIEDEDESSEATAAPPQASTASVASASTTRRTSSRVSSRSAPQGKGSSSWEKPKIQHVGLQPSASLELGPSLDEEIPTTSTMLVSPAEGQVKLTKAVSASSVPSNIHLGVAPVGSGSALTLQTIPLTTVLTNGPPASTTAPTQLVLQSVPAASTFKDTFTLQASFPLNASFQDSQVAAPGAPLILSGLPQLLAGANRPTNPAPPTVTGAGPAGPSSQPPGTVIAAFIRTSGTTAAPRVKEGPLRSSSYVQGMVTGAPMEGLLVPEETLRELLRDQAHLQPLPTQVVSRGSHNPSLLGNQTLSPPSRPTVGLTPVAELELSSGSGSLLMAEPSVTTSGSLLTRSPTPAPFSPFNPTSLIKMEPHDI
sequence,measurement,setting,value
ACTACC,binding signal,FLI1,"1.61 fold enrichment (6-mer frequency, TF over GST control)"
same,binding signal,ELK1,"1.72 fold enrichment (6-mer frequency, TF over GST control)"
same,binding signal,GABPA,"1.67 fold enrichment (6-mer frequency, TF over GST control)"
same,binding signal,ERG,"1.63 fold enrichment (6-mer frequency, TF over GST control)"
same,binding signal,ELF1,"1.71 fold enrichment (6-mer frequency, TF over GST control)"
same,binding signal,EHF,"1.51 fold enrichment (6-mer frequency, TF over GST control)"
same,binding signal,SPI1,"1.69 fold enrichment (6-mer frequency, TF over GST control)"
same,binding signal,SPIB,"1.69 fold enrichment (6-mer frequency, TF over GST control)"
same,binding signal,ELK3,"1.63 fold enrichment (6-mer frequency, TF over GST control)"
same,binding signal,FEV,"1.55 fold enrichment (6-mer frequency, TF over GST control)"
same,binding signal,ETV5,"1.64 fold enrichment (6-mer frequency, TF over GST control)"
same,binding signal,HSF1,"1.09 fold enrichment (6-mer frequency, TF over GST control)"
same,binding signal,SPIC,"1.58 fold enrichment (6-mer frequency, TF over GST control)"
same,binding signal,ELF4,"1.66 fold enrichment (6-mer frequency, TF over GST control)"
same,binding signal,ELK4,"1.59 fold enrichment (6-mer frequency, TF over GST control)"
same,binding signal,ETV2,"1.72 fold enrichment (6-mer frequency, TF over GST control)"
same,binding signal,ELF3,"1.58 fold enrichment (6-mer frequency, TF over GST control)"
same,binding signal,CRX,"1.1 fold enrichment (6-mer frequency, TF over GST control)"
same,binding signal,ETV1,"1.59 fold enrichment (6-mer frequency, TF over GST control)"
